Drawing on PubChem BioAssay (Tox21), this text covers Potency for six compounds.

Test [1] can be described thus: qHTS assay to identify small molecule antagonists of the thyroid receptor (TR) signaling pathway (AID 743065). Further: nearly all actives have a fitted effect of over 55% in size. Further: potency means the concentration at half of the fitted maximal effect. An outline of the steps:
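GH3.TRE-Luc rat pituitary cells (two TREs driving luciferase) were dosed with compound, then stimulated with 1 nM T3 (final) for 23.5 h at 37 C. ONE-Glo luminescence was the read-out, with CellTiter-Fluor fluorescence as the cytotoxicity counter-screen.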
A general note: qHTS replaces the single test concentration by a dilution series.

The test system of test [2] is thyroid hormone receptor (rat, GH3 cells). As to the kind of experiment: qHTS assay to identify small molecule agonists of the thyroid receptor (TR) signaling pathway (AID 743066; calls by dose curve).
The target in test [3] is Estrogen receptor (Homo sapiens) (UniProt P03372). As to the kind of experiment: qHTS assay to identify small molecule antagonists of the estrogen receptor alpha (ER-alpha) signaling pathway (AID 743069; active means well fitted curve in the direction sought with a large enough effect in the signal ratio in the repeat runs, not every such curve was filed as active; the % refers to the signal ratio). An outline of the steps:
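Beta-lactamase FRET fluorescence is read after 2 hr at room temperature with LiveBLAzer B/G substrate. Before that, ER-alpha-bla HEK293 cells sit 4 hr after plating, then receive compound plus 17beta-estradiol and incubate 18 hr at 37C.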

A short description of test [4]: qHTS assay to identify small molecule antagonists of the estrogen receptor alpha (ER-alpha) signaling pathway - cell viability counter screen (AID 743074; calls by dose curve;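 further: HEK293 cells carrying ER-alpha-UAS-bla reporter stimulated with 17beta-estradiol; nearly all actives have a fitted effect of over 45% in size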).
The target of test [5] is Estrogen receptor (Homo sapiens) (UniProt P03372). As to the kind of experiment: qHTS assay to identify small molecule agonists of the estrogen receptor alpha (ER-alpha) signaling pathway (AID 743075; calls by dose curve;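 further: HEK293 GripTite cells with ER-alpha and UAS-driven beta-lactamase reporter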).
Test [6] shares this target. As to the kind of experiment: qHTS assay to identify small molecule agonists of the estrogen receptor alpha (ER-alpha) signaling pathway using the BG1 cell line (AID 743079). Further: nearly all actives have a fitted effect of over 20% in size.
Test [7] is described as follows: qHTS assay to identify small molecule antagonists of the estrogen receptor alpha (ER-alpha) signaling pathway using the BG1 cell line (AID 743080; calls by dose curve;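 further: BG1 cells stimulated with 17beta-estradiol alongside compound; series mostly up to about 70 µM; nearly all actives have a fitted effect of over 25% in size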). An outline of the steps: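 Luminescence from a 4×ERE-luciferase reporter in BG1-Luc-4E2 cells served as read-out. Cells, pre-cultured 5 days in stripped-serum phenol-red-free medium, were exposed to compound with 17beta-estradiol co-stimulation for 21.5 h at 37 C.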

Test [8] in a line: qHTS assay to identify small molecule antagonists of the estrogen receptor alpha (ER-alpha) signaling pathway using the BG1 cell line - cell viability counter screen (AID 743081).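 Further: compound given together with 17beta-estradiol as the ER stimulus; series mostly up to about 70 µM; nearly all actives have a fitted effect of over 45% in size.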
Test [9] has as its target Aromatase (Homo sapiens) (UniProt P11511). As to the kind of experiment: qHTS assay to identify aromatase inhibitors (AID 743083). Further: nearly all actives have a fitted effect of over 55% in size. Further: potency means the concentration at half of the fitted maximal effect.
Test [10] can be described thus: qHTS assay to identify aromatase inhibitors - cell viability counter screen (AID 743084).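 Further: cells stimulated with testosterone during compound exposure; nearly all actives have a fitted effect of over 55% in size.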
In test [11] the target is Aryl hydrocarbon receptor (Homo sapiens) (UniProt P35869). As to the kind of experiment: qHTS assay to identify small molecule that activate the aryl hydrocarbon receptor (AhR) signaling pathway (AID 743085).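 Further: HG2L7.5c1 human HepG2 liver cells with stably integrated DRE-driven firefly reporter; series mostly up to about 70 µM; nearly all actives have a fitted effect of over 15% in size.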 Put shortly:
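A multiplexed format paired cell viability (CellTiter-Fluor fluorescence) with AhR-dependent luciferase output (ONE-Glo luminescence) in the same wells of HepG2 DRE-luc cells after 24 h compound exposure at 37C.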

Test [12] in a line: qHTS assay to identify small molecule that activate the aryl hydrocarbon receptor (AhR) signaling pathway - cell viability counter screen (AID 743086).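 Further: HepG2 liver cells carrying the AhR DRE luciferase reporter; series mostly up to about 70 µM; nearly all actives have a fitted effect of over 45% in size.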 Put shortly:
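HepG2-AhR-luc (HG2L7.5c1) cells, 4000/well, treated 24 h at 37 C with compound; viability measured as CellTiter-Fluor fluorescence after 30 min in the same wells as the luciferase read.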

Test [13] concerns the target Peroxisome proliferator-activated receptor gamma (Homo sapiens) (UniProt P37231). As to the kind of experiment: qHTS assay to identify small molecule agonists of the peroxisome proliferator-activated receptor gamma (PPARg) signaling pathway (AID 743094; active means well fitted activation curve with a large enough effect in the signal ratio in the repeat runs, not every such curve was filed as active; the % refers to the signal ratio; further: potency means the concentration at half of the fitted maximal effect). An outline of the steps: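 Fluorescence-based beta-lactamase readout in HEK293H PPARg UAS-bla cells after 17 h compound exposure (37C) and 1 h B/G FRET substrate incubation at room temperature.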

Test [14] in a line: qHTS assay to identify small molecule antagonists of the peroxisome proliferator-activated receptor gamma (PPARg) signaling pathway - cell viability counter screen (AID 743194). Further: nearly all actives have a fitted effect of over 55% in size. An outline of the steps: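 Cytotoxicity counter screen in PPARg-bla HEK293H cells, same wells as reporter assay. Compounds plus 50 nM rosiglitazone (final) for 17 h at 37 C, then viability read by CellTiter-Glo luminescence.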

Test [15] in a line: qHTS assay for small molecule agonists of the antioxidant response element (ARE) signaling pathway (AID 743202; active means well fitted activation curve with a large enough effect in the signal ratio in the repeat runs, not every such curve was filed as active; the % refers to the signal ratio; further: potency means the concentration at half of the fitted maximal effect). An outline of the steps:
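HepG2 ARE-bla reporter line, 2,000 cells/well; 5 h preincubation 37 C/5% CO2; compound (DMSO) 16 h 37 C; B/G FRET substrate 2 h RT; fluorescence intensity.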

The nature of test [16]: qHTS assay for small molecule agonists of the antioxidant response element (ARE) signaling pathway - cell viability counter screen (AID 743203; calls by dose curve; further: nearly all actives have a fitted effect of over 55% in size). Put shortly:
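Parallel cytotoxicity read-out for the ARE-bla screen: HepG2 reporter cells, 16 hrs with compounds, then CellTiter-Glo luminescence.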

A short description of test [17]: qHTS assay for small molecule activators of the heat shock response signaling pathway - cell viability counter screen (AID 743209). Further: nearly all actives have a fitted effect of over 50% in size. An outline of the steps:
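To flag cytotoxic compounds, HSE-bla HeLa cells plated at 1500 cells/well were dosed for 5 h at 37 C, followed by the reporter FRET read and then CellTiter-Glo, with luminescence recorded 30 min after reagent addition.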

The nature of test [18]: qHTS assay for small molecule activators of the heat shock response signaling pathway (AID 743210; active means well fitted activation curve with a large enough effect in the signal ratio in the repeat runs, with a control signal flat, not every such curve was filed as active; the % refers to the signal ratio; further: series mostly up to about 63 µM). An outline of the steps: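 Beta-lactamase reporter read-out: FRET substrate fluorescence after 2.5 h at RT, following 5 h compound treatment at 37 C of HeLa cells carrying HSE-driven bla reporter; quantitative HTS format.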
A short description of test [19]: qHTS assay to identify small molecule agonists of the peroxisome proliferator-activated receptor delta (PPARd) signaling pathway - cell viability counter screen (AID 743211). Further: nearly all actives have a fitted effect of over 55% in size. Put shortly:
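Tox21 library compounds, delivered in DMSO, were incubated 17 h with PPARd-bla HEK293H cells; cytotoxicity was taken from CellTiter-Glo luminescence read 30 min after reagent addition.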

Test [20] deals with Peroxisome proliferator-activated receptor gamma (Homo sapiens) (UniProt P37231). As to the kind of experiment: qHTS assay to identify small molecule antagonists of the peroxisome proliferator-activated receptor gamma (PPARg) signaling pathway (AID 743191; calls by dose curve; further: series mostly up to about 63 µM; nearly all actives have a fitted effect of over 30% in size). Put shortly: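 GeneBLAzer PPARg UAS-bla HEK293H cells, 5 h post-plating, exposed to compounds 17 h at 37C. LiveBLAzer B/G FRET substrate added for 1 h at room temperature; beta-lactamase reporter read by fluorescence intensity.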

Where “and” joins values, the source holds several entries; their conditions need not be identical. Equal entries are not always repeated. Inconclusive results are not listed. More than one record can exist for a structure, and the calls need not agree. Calls of active or inactive are those of the source. Unless noted, the call rests on the fitted dose curve; in most records, active means well fitted curve in the direction sought with a large enough effect in the repeat runs; inconclusive means weak or mixed curves; inactive means no such curve, though single readings can be large; an effect the other way counts as inactive or inconclusive.

Sequence of Aryl hydrocarbon receptor (Homo sapiens) (P35869 whole entry, looked up): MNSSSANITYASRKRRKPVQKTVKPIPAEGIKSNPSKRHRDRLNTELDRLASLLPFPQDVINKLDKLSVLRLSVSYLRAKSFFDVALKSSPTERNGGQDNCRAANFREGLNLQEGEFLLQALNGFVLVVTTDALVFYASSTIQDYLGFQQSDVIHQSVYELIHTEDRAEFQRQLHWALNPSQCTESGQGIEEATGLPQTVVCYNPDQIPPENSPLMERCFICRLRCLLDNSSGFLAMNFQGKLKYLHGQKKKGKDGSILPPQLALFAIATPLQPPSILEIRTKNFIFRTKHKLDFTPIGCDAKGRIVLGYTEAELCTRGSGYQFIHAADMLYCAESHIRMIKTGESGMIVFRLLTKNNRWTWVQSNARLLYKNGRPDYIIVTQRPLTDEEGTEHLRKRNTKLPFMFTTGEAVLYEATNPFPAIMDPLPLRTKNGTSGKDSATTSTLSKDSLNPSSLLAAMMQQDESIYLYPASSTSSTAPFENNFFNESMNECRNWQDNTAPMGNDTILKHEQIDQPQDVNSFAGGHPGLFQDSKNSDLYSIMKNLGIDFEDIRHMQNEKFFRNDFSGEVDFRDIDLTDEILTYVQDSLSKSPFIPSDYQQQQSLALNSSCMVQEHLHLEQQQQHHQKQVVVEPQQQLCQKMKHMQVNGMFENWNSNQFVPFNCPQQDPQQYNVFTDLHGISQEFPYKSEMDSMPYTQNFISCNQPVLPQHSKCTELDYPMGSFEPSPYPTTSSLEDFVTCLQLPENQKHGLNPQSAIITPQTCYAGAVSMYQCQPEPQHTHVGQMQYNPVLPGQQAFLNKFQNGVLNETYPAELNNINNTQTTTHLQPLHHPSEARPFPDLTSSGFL
Sequence of Aromatase (Homo sapiens) (P11511 whole entry, looked up): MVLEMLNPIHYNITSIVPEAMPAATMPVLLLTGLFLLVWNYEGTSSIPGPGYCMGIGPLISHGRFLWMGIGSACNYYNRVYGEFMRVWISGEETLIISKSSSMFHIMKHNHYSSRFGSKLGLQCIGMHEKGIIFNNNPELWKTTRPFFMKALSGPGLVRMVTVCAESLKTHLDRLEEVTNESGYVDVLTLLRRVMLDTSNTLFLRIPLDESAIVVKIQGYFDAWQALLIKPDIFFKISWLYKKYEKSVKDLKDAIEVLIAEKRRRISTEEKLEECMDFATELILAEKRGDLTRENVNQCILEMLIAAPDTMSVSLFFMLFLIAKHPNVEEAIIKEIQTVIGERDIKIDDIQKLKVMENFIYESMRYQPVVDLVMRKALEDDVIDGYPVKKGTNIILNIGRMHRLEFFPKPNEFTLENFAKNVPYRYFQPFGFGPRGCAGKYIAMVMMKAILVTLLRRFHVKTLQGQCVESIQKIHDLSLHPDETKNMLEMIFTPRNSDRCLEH
Sequence of Peroxisome proliferator-activated receptor gamma (Homo sapiens) (P37231 whole entry, looked up): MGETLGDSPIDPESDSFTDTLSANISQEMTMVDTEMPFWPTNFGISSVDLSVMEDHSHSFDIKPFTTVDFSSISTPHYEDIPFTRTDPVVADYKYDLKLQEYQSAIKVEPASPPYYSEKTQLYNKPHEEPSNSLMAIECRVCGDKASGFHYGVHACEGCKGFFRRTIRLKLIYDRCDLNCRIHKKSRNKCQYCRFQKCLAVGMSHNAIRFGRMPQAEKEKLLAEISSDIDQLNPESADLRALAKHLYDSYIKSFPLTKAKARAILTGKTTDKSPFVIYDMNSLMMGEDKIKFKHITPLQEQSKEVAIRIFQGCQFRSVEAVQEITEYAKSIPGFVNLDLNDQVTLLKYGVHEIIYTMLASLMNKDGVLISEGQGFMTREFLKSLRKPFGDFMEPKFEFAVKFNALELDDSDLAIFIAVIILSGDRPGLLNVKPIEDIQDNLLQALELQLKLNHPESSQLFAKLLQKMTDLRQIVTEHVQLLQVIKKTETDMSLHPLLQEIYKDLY
Sequence of Estrogen receptor (Homo sapiens) (P03372 whole entry, looked up): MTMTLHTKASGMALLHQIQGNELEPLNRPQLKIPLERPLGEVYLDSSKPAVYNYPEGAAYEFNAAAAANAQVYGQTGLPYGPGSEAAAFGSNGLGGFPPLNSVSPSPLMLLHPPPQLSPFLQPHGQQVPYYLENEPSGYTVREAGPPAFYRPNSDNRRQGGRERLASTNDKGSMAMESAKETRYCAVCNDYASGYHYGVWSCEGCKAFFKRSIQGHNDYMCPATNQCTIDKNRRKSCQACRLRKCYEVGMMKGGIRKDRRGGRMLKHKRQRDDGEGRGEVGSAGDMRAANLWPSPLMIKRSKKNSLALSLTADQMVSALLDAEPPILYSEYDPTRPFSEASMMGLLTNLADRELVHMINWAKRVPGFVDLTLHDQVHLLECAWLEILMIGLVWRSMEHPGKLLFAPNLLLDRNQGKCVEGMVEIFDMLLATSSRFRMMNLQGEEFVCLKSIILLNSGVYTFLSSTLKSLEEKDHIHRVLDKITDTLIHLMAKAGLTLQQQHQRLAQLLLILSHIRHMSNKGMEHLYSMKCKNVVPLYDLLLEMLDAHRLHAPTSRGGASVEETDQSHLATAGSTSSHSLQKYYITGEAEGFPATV

In the case of `CCCNC(C)C(=O)Nc1ccccc1C` (stereo not drawn), the Potency entry in [1], in test [2], in test [3], in [4], in test [5] and in [6] was “inactive” in each case. Further, the Potency result in [7], in test [8], in test [9], in test [10], in [11] and in test [12] was “inactive” throughout. Also, the Potency entry in test [13], in test [14], in [15], in test [16], in [17] and in test [18] was “inactive” in each case. In addition, the Potency entry in test [19] is “inactive”.

Take `C=C(C)C(=O)O`: the Potency entry in [1], in test [2], in test [3], in test [4], in [5] and in test [6] was “inactive” in each case. Besides, the Potency result in test [7], in test [8], in test [9], in [10], in test [11] and in test [12] was “inactive” each time. Also, the Potency entry in [13], in [14], in test [15], in [16], in test [17] and in test [18] was “inactive” throughout. For the same compound, the Potency entry in [19] was “inactive”.

With `O=C(O)c1cc(Cl)cc(Cl)c1`, the Potency entry in test [1], in [2], in test [3], in test [4], in test [5] and in test [6] was “inactive” each time. Moreover, the Potency result in test [7], in test [8], in test [9], in test [10], in [11] and in test [12] was “inactive” in each case. In addition, the Potency result in test [13], in test [14], in test [15], in test [16], in test [17] and in test [18] was “inactive” in each case.

With `Cc1scc2c1N(C(=O)CN1CCN(C)CC1)c1ccccc1NC2=O`, the Potency result in test [1], in [2], in [3], in [4], in test [5] and in [6] was “inactive” in each case. Besides, the Potency entry in test [7], in test [8], in test [9], in [10], in test [11] and in [12] was “inactive” throughout. Also, the Potency result in [13], in [20], in test [14], in test [15], in test [16] and in [17] was “inactive” each time. Further, the Potency result in test [18] and in test [19] was “inactive” in each case.

`CCOc1ccc2c(c1)C(C)=CC(C)(C)N2`: the results for the Potency in test [1], in test [13] and in [15] were 33.5 µM (active), 21.3 µM (active) and 61.1 µM (active), respectively. In addition, the Potency entry in [2], in test [3], in test [4], in test [5], in test [6] and in test [7] was “inactive” throughout. The Potency entry in test [8], in test [9], in test [10], in test [11], in test [12] and in [20] was “inactive” throughout. The Potency entry in test [14], in test [16], in [17] and in test [19] was “inactive” each time.

With `NCCO`, the Potency entry in test [1], in test [2], in test [3], in test [4], in [5] and in test [6] was “inactive” each time. Moreover, the Potency entry in test [7], in [8], in [10], in [11], in [12] and in test [14] was “inactive” throughout. Also, the Potency result in test [15], in test [16], in test [17], in [18] and in test [19] was “inactive” each time. In addition, the Potency entry in test [9] was “inactive and 61.1 µM (active)”.
